Source: PubChem BioAssay AID686979 (National Center for Advancing Translational Sciences (NCATS), 2013)
The campaign covered roughly 420,000 compounds. About 50,000 (12%) were called active. About 26% were inconclusive and are not listed. The sample holds actives, similar compounds and a random draw of the others, so the mix is not that of the screen. Unmarked numbers belong to inactive results. The call rests on the fitted dose curve; in most records, active means well fitted inhibition curve with a large enough effect; inconclusive means small, poorly fitted or top-dose-only effect; inactive means flat fitted curve, though single readings scatter.

Assay: qHTS for Inhibitors of human tyrosyl-DNA phosphodiesterase 1 (TDP1): qHTS in cells in presence of CPT; further: nearly all actives have a fitted effect of over 55% in size
Conditions: chicken DT40 Tdp1-/-;hTDP1 cells + 20 nM CPT, ATP luminescence, 48 h; series mostly up to 46.2 µM; activity change, negative = growth inhibition: at the top concentration
Outline: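 Cell growth measured by CellTiter-Glo luminescence after a minimum 48 h, 37 C compound exposure with 20 nM CPT in Tdp1-knockout DT40 cells stably expressing hTDP1, seeded 400/well; qHTS titration format.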
On the % scale 0 is the no-effect control and ±100 the full control effect; potency means the concentration at half of the fitted maximal effect.

Row | SMILES | activity change, negative = growth inhibition | Potency
1 | Clc1nc(NC2CCCC2)nc(N2CCOCC2)n1 | 0.37% | 
2 | O=S(=O)(Nc1n[nH]c(C(F)(F)F)n1)c1ccccc1 | -21% | 
3 | CCOC(=O)Cn1c(-c2cccnc2Cl)nc2ccccc21 | 0.835% | 
4 | Cc1ccc(NC(=O)c2cn3c4c(ccc(Cl)c4c2=O)OC(C)C3)cc1C (configuration not stated) | -0.412% | 
5 | Cc1ccccc1NC(=O)N1CCCC1C(=O)NCc1ccccc1 (configuration not stated) | -11.8% | 
6 | Cc1cccc(C)c1N1CCN(S(=O)(=O)N2CCCCC2)CC1 | -11.1% | 
7 | Cc1[nH]c2ccccc2c1C(=O)CN1CCCC(C)C1 (configuration not stated) | 4.31% | 
8 | CCOC(=O)C1CCC(CN(Cc2ccc(OC)cc2)S(=O)(=O)c2ccc(F)c(C(=O)Nc3cc(C)ccc3C)c2)CC1 (configuration not stated) | -12.5% | 
9 | Cc1sc2ncnc(N3CCC(C(=O)NNC(=O)c4ccc(F)cc4)CC3)c2c1C |  | 18.4 µM (active)
10 | CC(C)(C)CC(=O)Nc1nc(C(N)Cc2ccc(C(F)(F)F)cc2)cs1 (configuration not stated) |  | 23.1 µM (active)
11 | COc1ccc(-c2ccc(=O)n(CC(=O)Nc3ccc(Br)cc3F)n2)cc1 | -8.26% | 
12 | CC(C)OCCCNc1nc2c(c(=O)n(Cc3ccccc3F)c(=O)n2C)n1C | -9% | 
13 | N/C(=N\OC(=O)N1c2ccccc2Sc2ccccc21)c1ccc(Br)cc1 |  | 20.6 µM (active)
14 | O=C(NCCCN1CCOCC1)c1ccc([N+](=O)[O-])cc1[N+](=O)[O-] | -28% | 
15 | O=C(Nc1ccc(C2CC2(Cl)Cl)cc1)c1cccc([N+](=O)[O-])c1 (configuration not stated) |  | 23.1 µM (active)
16 | CO/N=C(\C(=O)N[C@@H]1C(=O)N2C(C(=O)O)=C(C[N+]3(C)CCCC3)CS[C@H]12)c1csc(N)n1 | -6.89% | 
17 | CS(=O)(=O)Nc1ccc(C2=NN(S(C)(=O)=O)C(c3cccs3)C2)cc1 (configuration not stated) | -4.9% | 
18 | CCN(CCCNC(=O)C1CCN(S(=O)(=O)c2cnc[nH]2)CC1)c1ccccc1 | -22% | 
19 | O=C(CSc1nc2ccccc2c(=O)n1-c1ccc(F)cc1)NC1CC1 | -14.4% | 
20 | CCCCc1cc(=O)oc2c(C)c(OCC(=O)N3CCC(C(N)=O)CC3)ccc12 | 1.82% | 
21 | COc1ccc(C(C)NC(=O)C2CCCC2)cc1 (configuration not stated) | 28% | 

Row | SMILES | activity change, negative = growth inhibition | Potency
22 | C=CCNC(=S)/N=c1/ccccn1Cc1ccccc1 |  | 7.31 µM (active)
23 | COc1ccccc1OCc1ccc(C(=O)N2CCN(C)CC2)o1 | 7.63% | 
24 | COc1cc(OC)nc(N/N=C(\c2ccccc2)c2ccncc2)n1 | -0.201% | 
25 | O=C(CCn1nnc2ccccc2c1=O)N[C@@H](Cc1c[nH]c2ccccc12)C(=O)O | 14.2% | 
26 | O=C(CSc1nnc(CNC(=O)c2ccc(F)cc2)o1)Nc1ccc2c(c1)OCO2 | -15.9% | 
27 | COC(=O)c1c(NC(=O)CCCC(=O)O)sc2c1CCCCC2 | 2.67% | 
28 | COc1ccc(CCNC(=O)c2nnc(CS(=O)(=O)c3ccccc3)o2)cc1OC | -33.7% | 
29 | CC(C(=O)c1ccc(-c2ccccc2)cc1)[n+]1cccc(Br)c1 (configuration not stated) | -16.3% | 
30 | CCC(C(=O)Nc1c(C)cccc1C)n1c(-c2cc(C)cs2)nc2ccccc21 (configuration not stated) | 0.528% | 
31 | Cc1ccc(NC(=O)C(=O)NCC(c2cccnc2)N2CCOCC2)cc1 (configuration not stated) | -12.9% | 
32 | CC(C)c1cccc(C(C)C)c1Nc1cn[nH]c1 |  | 14.6 µM (active)
33 | Cc1cc(C(=O)NCC2Cc3cccc(-c4cncnc4)c3O2)c(C)o1 (configuration not stated) | 6.48% [at 9.04 µM] | 
34 | Cc1ccc2nsnc2c1NC(=O)c1ccccc1[N+](=O)[O-] | -0.576% | 
35 | N#Cc1c(C(F)(F)F)cc(-c2cccs2)nc1N1CCCCC1 | -14.9% | 
36 | C#CCCOC(=O)N1C2=NC(C(=O)OC)=C(C(=O)OC)[C@@H]3N(C)c4ccc(OC)cc4[C@]23C[C@H]1C(=O)OC | -29.4% | 
37 | Cc1ccc(C(=O)CN2C(=O)NC3(CCOc4ccccc43)C2=O)s1 (configuration not stated) | -10.5% | 
38 | CC(Nc1nc(N2CCN(CCO)CC2)nc2ccccc12)c1ccccc1 (configuration not stated) | 14.8% | 
39 | O=c1oc2cc(O)ccc2cc1-c1ccc(F)cc1 |  | 20.6 µM (active)
40 | Cc1ccc2c(CC(=O)NCc3cccs3)coc2c1 | -29.7% | 
41 | CN(CCc1ccccc1)C(=O)c1cccc(NC(=O)Cc2cccc(NC(=O)C3CCCN(C(=O)CCc4ccccc4)C3)c2)c1 (configuration not stated) |  | 14.6 µM (active)
42 | CCOc1cc(C(=O)Nc2ccc(S(=O)(=O)Nc3cnc4ccccc4n3)cc2)cc(OCC)c1OCC | -5.96% | 

Row | SMILES | activity change, negative = growth inhibition | Potency
43 | Cc1ccc(OCC(=O)NCCCNC(=O)c2ccco2)cc1C | 11% | 
44 | O=C(Cn1[nH]c(=O)c2ccccc2c1=O)Nc1cccc(-c2nnc3n2CCCCC3)c1 | 0.931% | 
45 | COc1c(C)cc(C(O)c2ncc(-c3cccc(C(F)(F)F)c3)[nH]2)cc1C (configuration not stated) |  | 23.1 µM (active)
46 | CCNC(=O)c1ccc(OCC(=O)Nc2ccc(F)cc2)c(OC)c1 | 0.955% | 
47 | COc1cc(OC)cc(C(=O)Nc2cc3nn(-c4ccccc4)nc3cc2Cl)c1 |  | 11.6 µM (active)
48 | CCCN1CCN(CCCNC(=O)Cn2nc(CC)n3c(cc4occc43)c2=O)CC1 | -3.5% | 
49 | CCOCCCNC(=O)c1ccc(CS(=O)(=O)c2cccc(C(F)(F)F)c2)o1 | -0.971% | 
50 | N#Cc1ccc(Oc2ccc(C(F)(F)F)cc2NC(=O)c2ccc(F)cc2)cc1 | -18.8% | 
51 | O=c1c2ccccc2nc(CSc2nnnn2-c2ccccc2)n1-c1ccccc1 | -15.2% | 
52 | Cc1ccc(C)c(S(=O)(=O)Nc2cc(C)on2)c1 | -2.88% | 
53 | CC(C)Nc1nc(NCCOc2ccccc2Cl)c2sccc2n1 |  | 18.4 µM (active)
54 | Nc1ncnc2c1cnn2C1CC(O)C(CO)O1 (configuration not stated) | 14.9% | 
55 | COc1cc(=O)[nH]c(=O)n1C(=O)Cc1ccccc1 |  | 13 µM (active)
56 | Cc1ccc(C(=O)N/C(=C\c2ccco2)C(=O)NC2CCS(=O)(=O)C2)cc1 (configuration not stated) | 13.6% | 
57 | CCOc1ccc(C(=O)COC(=O)c2ccc(-n3cnnn3)cc2)cc1 | 11.6% | 
58 | O=C(Nc1ccc(F)cc1)N1CCCC(c2nc3c(nnn3Cc3ccccc3Cl)c(=O)[nH]2)C1 (configuration not stated) |  | 20.6 µM (active)
59 | O=C1c2ccccc2C(=O)C1C(=O)C1CC1 | -101% | 
60 | Cc1cc(C)c(S(=O)(=O)N2CCC(C(=O)OCc3c(C)noc3C)CC2)c(C)c1 | 3.58% | 
61 | Cn1nnnc1SCc1cc(=O)[nH]c2ccccc12 | 1.58% | 
62 | N/C(=N\OC(=O)CCCC(=O)O)c1ncc(C(F)(F)F)cc1Cl | -7.67% | 
